# Bioassay records: PubChem, Broad Institute
# IDE exosite FP = exo-site inhibitors of human insulin-degrading enzyme. purified IDE, FL-6b probe fluorescence polarization; stronger effect = lower value. z-score at 20 µM. actives 6.3% (n = 17,000);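 active = z-score of -3 or lower, meaning strong loss of probe binding signal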;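 also: His-tagged human IDE residues 42-1019 made in E. coli with 30 nM FL-6b probe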
# Target sequence (P14735 42-1019 limits assumed): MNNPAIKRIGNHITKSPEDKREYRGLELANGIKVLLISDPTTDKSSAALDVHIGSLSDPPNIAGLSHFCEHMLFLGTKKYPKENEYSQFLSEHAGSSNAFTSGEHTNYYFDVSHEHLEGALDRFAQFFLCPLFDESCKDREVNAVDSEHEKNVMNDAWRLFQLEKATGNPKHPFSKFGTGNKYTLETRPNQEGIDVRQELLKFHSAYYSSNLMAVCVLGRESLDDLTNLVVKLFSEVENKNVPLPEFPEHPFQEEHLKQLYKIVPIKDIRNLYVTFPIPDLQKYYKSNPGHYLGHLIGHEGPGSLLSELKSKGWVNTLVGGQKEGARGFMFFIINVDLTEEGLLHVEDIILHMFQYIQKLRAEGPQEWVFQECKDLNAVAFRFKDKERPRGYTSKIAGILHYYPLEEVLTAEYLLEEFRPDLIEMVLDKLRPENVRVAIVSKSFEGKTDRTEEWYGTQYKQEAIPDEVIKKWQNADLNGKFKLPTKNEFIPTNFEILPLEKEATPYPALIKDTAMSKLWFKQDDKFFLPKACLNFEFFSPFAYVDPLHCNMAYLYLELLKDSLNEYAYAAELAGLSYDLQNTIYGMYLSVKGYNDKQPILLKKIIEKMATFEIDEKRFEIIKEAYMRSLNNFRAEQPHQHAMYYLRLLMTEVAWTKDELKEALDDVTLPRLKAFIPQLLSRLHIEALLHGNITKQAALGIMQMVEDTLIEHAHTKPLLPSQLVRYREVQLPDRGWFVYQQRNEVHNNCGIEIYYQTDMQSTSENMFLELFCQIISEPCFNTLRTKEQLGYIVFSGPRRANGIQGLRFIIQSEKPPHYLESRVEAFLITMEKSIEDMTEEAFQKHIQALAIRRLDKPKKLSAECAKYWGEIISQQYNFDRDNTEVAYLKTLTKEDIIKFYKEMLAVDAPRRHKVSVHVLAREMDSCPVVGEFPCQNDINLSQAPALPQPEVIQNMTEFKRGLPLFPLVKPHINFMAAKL
# Active calls of the source: *. Only a selection was taken, and hits are over-represented in it overall.
SMILES,IDE exosite FP
COc1ccc(NC(=O)N2CC(=O)N3[C@@H](CO)[C@H](c4ccc(/C=C/c5ccccc5)cc4)[C@@H]3C2)cc1,2.6
CCc1cnc(N2[C@H](C#N)[C@@H](c3ccccc3C3=CCCCC3)[C@@H]2CO)s1,0.61
OC[C@H]1[C@H](c2ccc(-c3ccccc3F)cc2)[C@@H]2CN(Cc3ccncc3)CCCCN12,3.5
CC(C)[C@@H]1COCn2nncc2CC[C@H](C)C(=O)N1,-0.75
C/C=C/c1ccccc1[C@@H]1[C@@H](C#N)N(C(=O)CN2CCOCC2)[C@@H]1CO,0.38
O=C(c1cccnc1)N1CC(=O)N2[C@H](CO)[C@@H](c3ccc(-c4cccnc4)cc3)[C@H]2C1,0.23
O=C(Nc1cccc(F)c1)N1CCCCN2[C@H](CO)[C@H](c3ccc(-c4ccccc4F)cc3)[C@H]2C1,1.7
N#C[C@H]1[C@H](c2ccc(C#Cc3ccccc3F)cc2)[C@@H](CO)N1C(=O)c1cccnc1,-5.5*
O=C(Cc1ccccn1)N1CC(=O)N2[C@H](CO)[C@H](c3ccc(-c4ccc(F)cc4)cc3)[C@H]2C1,-0.65
Cc1ccc(OC(=O)N(C)C[C@@H]2OCc3ccccc3-c3ccccc3C(=O)N([C@@H](C)CO)C[C@H]2C)cc1,0.34
COc1cccc(C#Cc2ccc([C@H]3[C@H]4CN(C(C)=O)CC(=O)N4[C@H]3CO)cc2)c1,-7.9*
O=S(=O)(c1ccc(F)cc1)N1CCCCN2[C@@H](CO)[C@@H](c3ccc(-c4ccccc4)cc3)[C@@H]2C1,0.93
CS(=O)(=O)N1[C@H](CO)[C@H](c2ccccc2)[C@@H]1C#N,1.6
CC(C)CC#Cc1ccc([C@@H]2[C@@H](CO)N3C(=O)CN(C(=O)Nc4ccc(F)cc4)C[C@@H]23)cc1,0.64
OC[C@@H]1[C@H](c2ccc(-c3ccc(F)cc3)cc2)[C@H]2CN(Cc3cccnc3)CCCCN12,1.2
CCS(=O)(=O)Nc1ccc2c(c1)C(=O)N(C)[C@H]1CC[C@@H](CC(=O)NCc3ccccc3F)O[C@@H]1CO2,0.36
CN(C)C(=O)c1cccc(-c2ccc([C@H]3[C@H](CO)N4C(=O)CN(C(=O)C5CCC5)C[C@@H]34)cc2)c1,0.83
C/C=C/c1ccc([C@H]2[C@@H](CO)N(C(C)=O)[C@@H]2CN(CCC)C(=O)C2CC2)cc1,1.4
CN(C)C(=O)c1cccc(-c2ccc([C@H]3[C@@H](CO)N4C(=O)CN(C(=O)C5CCC5)C[C@@H]34)cc2)c1,1.5
CCC(=O)N1CCCCN2[C@H](CO)[C@H](c3ccc(-c4ccc(F)cc4)cc3)[C@@H]2C1,1.7
O=C(c1ccccn1)N1CC(=O)N2[C@@H](CO)[C@@H](c3ccc(C#CC4CCCC4)cc3)[C@@H]2C1,2.3
COc1ccccc1-c1ccc([C@@H]2[C@@H](C#N)N(C(=O)C3CCCCC3)[C@@H]2CO)cc1,-14*
CCCC#Cc1ccc([C@H]2[C@@H](CO)N3C(=O)CN(C(=O)Nc4ccccc4)C[C@@H]23)cc1,2.6
CCCC#Cc1ccc([C@@H]2[C@@H](CO)N3C(=O)CN(C(=O)c4ccccn4)C[C@@H]23)cc1,-0.34
COc1cccc(NC(=O)N2CC(=O)N3[C@H](CO)[C@H](c4ccc(C5=CCCC5)cc4)[C@@H]3C2)c1,-0.07
SMILES,IDE exosite FP
COCC#Cc1ccc([C@H]2[C@H]3CN(Cc4cncnc4)CCCCN3[C@H]2CO)cc1,1.3
COc1ccc(C#Cc2ccc([C@H]3[C@H](CO)N4C(=O)CN(C(C)=O)C[C@@H]34)cc2)cc1,2.3
CN(C)CC#Cc1ccc([C@H]2[C@@H](CO)N3CCCCN(S(=O)(=O)c4ccccc4F)C[C@@H]23)cc1,-0.28
CCCC(=O)Nc1ccc2c(c1)C(=O)N(C)C[C@H](OC)[C@H](C)CN(Cc1ccc(F)cc1)[C@@H](C)CO2,-0.45
Cc1cccc(-c2ccc([C@H]3[C@@H](CO)N4CCCCN(Cc5cccnc5)C[C@@H]34)cc2)c1,-1.8
C/C=C/c1ccc([C@H]2[C@@H](CO)N3C(=O)CN(C(=O)CC4CC4)C[C@@H]23)cc1,-1.4
CN1CCCCN2[C@H](CO)[C@H](c3ccc(/C=C/c4ccccc4)cc3)[C@H]2C1,-3
O=S(=O)(c1ccccc1F)N1CCCCN2[C@H](C1)[C@@H](c1ccc(-c3cncnc3)cc1)[C@@H]2CO,3.8
CCC(=O)N1CCCCN2[C@H](C1)[C@H](c1ccc(/C=C/c3ccccc3)cc1)[C@@H]2CO,-10*
O=C(c1ccc(F)cc1)N1CCCCN2[C@@H](CO)[C@@H](c3ccc(/C=C/c4ccccc4)cc3)[C@@H]2C1,-0.79
COCC#Cc1ccc([C@H]2[C@@H](CO)N3CCCCN(S(=O)(=O)c4ccccc4C)C[C@@H]23)cc1,4.1
OC[C@@H]1[C@H](c2ccc(C#Cc3ccccc3)cc2)[C@H]2CN(Cc3cncnc3)CCCCN12,-8.5*
O=C(NC1CCCC1)N1CCCCN2[C@H](CO)[C@H](c3ccc(-c4ccncc4)cc3)[C@H]2C1,4.5
COc1ccccc1-c1ccc([C@H]2[C@H](C#N)N(C(=O)C3CCC3)[C@H]2CO)cc1,-8.1*
CC(C)(O)C#Cc1ccc([C@@H]2[C@H](CO)N3CCCCN(C(=O)c4cccnc4)C[C@@H]23)cc1,0.94
OC[C@@H]1[C@@H](c2ccc(-c3ccccc3)cc2)[C@H]2CN(Cc3cncnc3)CCCCN12,2.7
CC(C)C#Cc1ccc([C@@H]2[C@@H](CO)N3C(=O)CN(C(=O)Cc4cccnc4)C[C@H]23)cc1,4.9
COCC(=O)N1CCCCN2[C@H](CO)[C@H](c3ccc(-c4cccc(C)c4)cc3)[C@H]2C1,-4.7*
CC(C)NC(=O)N1CCCCN2[C@H](CO)[C@@H](c3ccc(C#Cc4ccccc4)cc3)[C@@H]2C1,-7.5*
COc1ccc(C#Cc2ccc([C@H]3[C@@H](CO)N4C(=O)CN(C(=O)C5CCOCC5)C[C@@H]34)cc2)cc1,4.3
O=C(Cc1ccccc1)N1CC(=O)N2[C@H](CO)[C@@H](c3ccc(C#CCc4ccccc4)cc3)[C@H]2C1,2.1
COc1ccc(NC(=O)N2CC(=O)N3[C@@H](CO)[C@H](c4ccc(C5=CCCC5)cc4)[C@@H]3C2)cc1,-0.8
COc1ccc(CN(C)C[C@H]2OCCCC[C@H](C)Oc3ccc(NC(=O)C4CCCCC4)cc3C(=O)N([C@@H](C)CO)C[C@H]2C)cc1,0.67
CC(C)NC(=O)N1CCCCN2[C@H](CO)[C@@H](c3ccc(C#Cc4ccccc4F)cc3)[C@H]2C1,-10*
COc1ccc(-c2ccc([C@H]3[C@H]4CN(C(=O)C5CC5)CC(=O)N4[C@H]3CO)cc2)cc1,-0.25
SMILES,IDE exosite FP
N#C[C@H]1[C@H](c2ccc(-c3cccc(F)c3)cc2)[C@@H](CO)N1C(=O)c1cccnc1,1.3
CCN(C[C@@H]1[C@@H](c2ccccc2)[C@@H](CO)N1CC1CC1)C(=O)c1ccccc1F,5.2
CCC(=O)NC[C@H]1[C@@H](c2ccc(-c3ccccc3)cc2)[C@@H](CO)N1C(=O)C1CC1,-0.76
CCC(=O)N1CCCCN2[C@H](CO)[C@@H](c3ccc(/C=C/c4ccccc4)cc3)[C@H]2C1,-2.6
O=C(C1CCOCC1)N1CC(=O)N2[C@H](C1)[C@@H](c1ccc(C#CCc3ccccc3)cc1)[C@@H]2CO,-0.15
O=C(NC1CCCC1)N1CCCCN2[C@H](CO)[C@@H](c3ccc(-c4cccnc4)cc3)[C@H]2C1,-0.77
COCC(=O)N1CC(=O)N2[C@@H](CO)[C@@H](c3ccc(C#CCc4ccccc4)cc3)[C@@H]2C1,-4.7*
